RE007 growth inh = less growth of the S. pombe RE007 Vpr strain. 360,000 compounds, 0.21% hits. AID 651644. Potency, µM (highest dose often 92.2 µM), inactives show at the top dose activity change, negative = less growth, usual class: inhibitors. S. pombe RE007 Vpr strain, BacTiter-Glo ATP luminescence, 24 h; active means well fitted falling curve with a large enough effect; inconclusive means small, poorly fitted or top-dose-only effect; inactive means no such curve, though single readings can be large or run the other way; further: potency means the concentration at half of the fitted maximal effect; nearly all actives have a fitted effect of over 50% in size
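Fission yeast RE007 carrying one integrated HIV-1 vpr copy, seeded at OD 0.01 in PMG+AL medium with 23 nL pinned compound. Grown 24 h at 30 degrees; viability read by BacTiter-Glo luminescence after 5 min.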
TbPYK inhibitor = T. brucei pyruvate kinase inhibition; Q57TT1; TbPYK enzyme, Kinase-Glo Plus ATP luminescence, 45 min; Potency, µM (doses to about 76.8 µM), without a hit: at the top dose activity, negative = inhibition, hits mostly inhibitors; 410,000 compounds, 0.12% hits; AID 624173; further: potency means the concentration at half of the fitted maximal effect; nearly all actives have a fitted effect of over 50% in size
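ADP (130 uM final) triggers the TbPYK reaction after compound addition; incubation is 45 min at room temperature. Kinase-Glo Plus is then added and luminescence imaged. Normalized data are fitted to concentration-effect curves.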
HCMV antiviral = blocks human cytomegalovirus replication; 410,000 compounds, 4.5% hits; activity change, negative = inhibition, % at 57.5 µM; HFF cells, HCMV-luciferase reporter, 72 h; stronger effect = lower value; in the data active means activity change below about -60%; inconclusive means no clear call, values can overlap the other calls; inactive means above about -39%
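Two compound doses tested in HFFs infected with HCMV-luciferase, MOI 1 PFU/cell, 72 h at 37C. Lysate luminescence read with OneGlo; data normalized against buffer-only and 10uM Salinomycin inhibitor controls.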
FBPA Giardia inh = Giardia lamblia aldolase inhibition; A8B2U2; purified Giardia FBPA; Potency, µM (highest dose often 59.6 µM), for inactives: at the top dose activity, negative = inhibition, hits mostly inhibitors; 290,000 compounds, 0.71% hits; AID 2451; further: potency means the concentration at half of the fitted maximal effect; nearly all actives have a fitted effect of over 55% in size
Target sequence (A8B2U2 whole entry, looked up): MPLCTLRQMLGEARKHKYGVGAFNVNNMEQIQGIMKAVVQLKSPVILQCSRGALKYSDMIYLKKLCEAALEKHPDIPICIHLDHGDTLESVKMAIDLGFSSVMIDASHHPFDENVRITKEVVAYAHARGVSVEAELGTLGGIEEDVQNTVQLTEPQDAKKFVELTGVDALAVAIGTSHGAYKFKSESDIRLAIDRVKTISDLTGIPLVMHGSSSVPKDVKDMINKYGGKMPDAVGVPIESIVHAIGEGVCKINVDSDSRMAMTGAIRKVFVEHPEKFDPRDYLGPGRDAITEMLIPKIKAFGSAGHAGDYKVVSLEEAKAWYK
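40 nM FBPA preincubated 10 min at RT with compound (up to 57.5 uM final), then substrate plus GAPDH/TPI/NAD/arsenate coupling and diaphorase/resazurin added. Fluorescence read after 20 min at RT, 525/598 nm.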
FMDV antiviral = antivirals against foot and mouth disease virus; 410,000 compounds, 1.2% hits; FMDV antiviral cell-based qHTS; AID 1159524; Potency, µM (doses to about 57.9 µM), inactives show at the highest dose activity change, negative = inhibition, actives largely listed as inhibitors; calls by dose curve; tested in HEK293T cells; further: read-out not given here; potency means the concentration at half of the fitted maximal effect; nearly all actives have a fitted effect of over 45% in size
Sm TGR inh = inhibitors of Schistosoma mansoni thioredoxin glutathione reductase | Potency, µM (doses to about 114 µM), for inactives: at the top dose activity change, negative = inhibition, actives largely listed as inhibitors | AID 485364 | Q962Y6 | 360,000 compounds, 3% hits | purified TGR, DTNB reduction, TNB absorbance 405 nm; further: potency means the concentration at half of the fitted maximal effect; nearly all actives have a fitted effect of over 60% in size
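First, TGR (20 nM dispensed) and NADPH were mixed with compound. Second, a 15 min room-temperature incubation followed. Third, further NADPH and then DTNB were added to start the reaction. Finally, TNB absorbance was monitored kinetically.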
The depositor's hits bear a star; ? = inconclusive; nt = no result given; ! = a repeat was not active; [ ] = remark or other dose. Hits are enriched below; roughly 7.7% of the tested compounds scored in any of these assays. Unless noted, the call rests on the fitted dose curve; in most records, active means well fitted curve in the direction sought with a large enough effect; inconclusive means small, poorly fitted or top-dose-only effect, or another doubt; inactive means no such curve, though single readings can be large; an effect the other way counts as inactive or inconclusive. On the % scale 0 is the no-effect control and ±100 the full control effect.

SMILES	RE007 growth inh	TbPYK inhibitor	HCMV antiviral	FBPA Giardia inh	FMDV antiviral	Sm TGR inh
COc1ccc(F)c(CN2CCOc3ccc(CN4CCCCC4CO)cc3C2)c1 (configuration not stated)	nt	nt	nt	nt	0%	nt
C[C@H](CO)N1C[C@H](C)[C@@H](CN(C)S(=O)(=O)c2ccc(F)cc2)Oc2cc(Br)ccc2S1(=O)=O	nt	nt	-2	nt	nt	nt
O=[N+]([O-])c1ccccc1/C=N/Nc1nccnc1Cl	3%	-8%	79	-1%	0%	3%
Cc1ccc(NC(=O)N2CC=C(c3c[nH]c4ccccc34)CC2)cc1Cl	nt	-4%	-66*	nt	-6%	1%
Cc1cc(-c2nnc(-c3ccccc3)c(-c3ccccc3)n2)c(C)o1	0%	4%	-65*	-4%	-13%	6.3µM*
O=C(c1ccc2c(c1)OCCO2)N1CCN(c2ccc(C(F)(F)F)cn2)CC1	-11%	-6%	-60*	nt	?	nt
COCC(C)NC(=S)Nc1ccccc1[N+](=O)[O-] (configuration not stated)	5%	-4%	22	-1%	9%	40µM*
O=C(CN1C(=O)NC(Cc2ccccc2)C1=O)Nc1ccccc1F (configuration not stated)	1%	0%	-10	nt	1%	2%
CC(C)OC(=O)CN1C(=O)S/C(=C/c2ccc(N3CCCCC3)o2)C1=O	-12%	?	-30	?	nt	6.3µM*
O=C(COc1ccc(Cl)cc1)NCC(c1ccco1)S(=O)(=O)c1ccccc1 (configuration not stated)	nt	6%	-22	nt	-23%	?
O=C(c1cc(COc2ccc(F)cc2Cl)on1)N1CCC(OCc2cccnc2)CC1	13%	4%	-68*	-3%	-14%	4%
COc1ccc(N2CCN(C(=O)CN(C)S(=O)(=O)c3cccs3)CC2)cc1	-10%	0%	-100*!	2%	-7%	-17%
O=C(N[C@@H]1CC[C@@H](CCn2cc(-c3ccccc3)nn2)O[C@@H]1CO)c1cnccn1	8%	nt	-70*	nt	-14%	nt
COc1cc(OC)c(N(C)C(=O)Cn2ncc3c(=O)oc4ccccc4c32)cc1Cl	nt	-5%	4	nt	-4%	1%
O=C(O)CSc1nc2c(c(C(F)(F)F)n1)CCCC2	10%	-5%	-96*!	8%	-8%	4%
COc1cc(C[C@@H](C)[C@@H](C)Cc2ccc(O)c(OC)c2)ccc1O	?	2%	-10	nt	-22%	nt
O=C(c1cnn2c(C(F)(F)F)cc(-c3ccc(F)cc3)nc12)N1CCc2ccccc2C1	-6%	-5%	-72*	-5%	-8%	2%
C(=C\c1ccco1)/C=N/n1cnnc1	0%	-3%	70	?	12%	28µM*
O=[N+]([O-])c1cc(-c2nc(-c3ccccc3)no2)ccc1N1CCN(c2ccccc2)CC1	nt	-4%	8	nt	-9%	-3%
CC(C)NS(=O)(=O)c1ccc(OCC(=O)N2CCN(Cc3ccc4c(c3)OCO4)CC2)c(Cl)c1	8%	?	-68*	6%	?	20%
COc1ccc(C(=O)N/C(N)=N/c2nc3ccccc3o2)cc1	2%	-2%	11	11%	-2%	5%
Cc1ccc(C)c(NC(=S)Nc2cccc3cnccc23)c1	?	-4%	-34	?	-21%	?
O=S(=O)(NCC(c1ccco1)S(=O)(=O)c1cccs1)c1ccccc1 (configuration not stated)	nt	1%	-30	nt	21%	0.2µM*
CC(C)(C)NC(=O)[C@@H]1CC[C@@H]2[C@@H]3CC[C@@H]4NC(=O)C=C[C@@]4(C)[C@H]3CC[C@]21C	nt	2%[33.2 µM]	nt	5%[21.7 µM]	nt	nt
CCC1CN2CCC1CC2[C@@H](NC(=S)Nc1cc(C(F)(F)F)cc(C(F)(F)F)c1)c1cccc2ccc(OC)cc12 (some centres not stated)	nt	nt	nt	-5%	nt	nt
O=C(CCN1CCOCC1)Nc1ccc(Br)cc1C(=O)c1ccccc1	-2%	4%	-8	?	-12%	25µM*
CC1CCCCC1N(C)C1CCN(C(=O)CNC(=O)/C=C/c2cccc(Cl)c2)CC1 (configuration not stated)	6%	3%	-100*	3%	-2%	35µM*
C(=N\Nc1ccccn1)/c1c[nH]c2ccccc12	-16%	-20%	-68*	0%	12%	11%
